# Data from ChEMBL document CHEMBL3988442, “University of Dundee, Small-Polar-MMV Screening Library” (2021).
# Screen size: about 48,000 compounds; about 13,000 (27%) showed an effect of 50% or more. Some of the results follow.
# Tested on: Wolbachia pipientis
# Experiment: Anti-Wolbachia Cell-Based Screen
# Type: functional
# Parameters: scale not given: in the data most compounds retested in dose-response had high values
# Details: 5 µM
row,Structure (SMILES),Percent Effect
1,Cc1nccn1-c1ccc(CNC(=O)c2ccc([S+](C)[O-])cc2)cn1 (stereo not given),4.955%
2,CCn1nccc1CNC(=O)C(C)n1cc2c(n1)c(C)nn2C (stereo not given),13.18%
3,COc1cc2c(cc1OC)CN(C(C(=O)O)c1c(C)nn(C)c1C)CC2 (stereo not given),14.43%
4,CC(C(=O)Nc1cccc(C(F)(F)F)c1)N(C)CCN1CCOCC1 (stereo not given),-13.73%
5,CNC(=O)c1cc2c(nc1N(C)C)CCN(S(=O)(=O)C1CC1)CC2.O=C(O)C(F)(F)F,-2.828%
6,CCCc1ccc(CN2CCN(C(=O)C(C)C)[C@@H]3CS(=O)(=O)C[C@@H]32)o1,2.422%
7,CCN(CC)C(=O)[C@@H]1C[C@@H](NC(=O)c2ccoc2)CN1C,5.596%
8,Cc1cccc(C)c1NC(=O)CCNC(=O)c1ccoc1,6.824%
9,CCCc1nnc(N2CCN(c3cccc(C)c3C)CC2)o1,106.7%
10,O=C(C1CC=CC1)N1CCC2(CCN(Cc3cccc(F)c3)CC2)C1,0.9808%
11,Cc1nocc1C(=O)N1CCc2c(CN(C)C)nn(C)c2C1,93.65%
12,O[C@H]1[C@H](n2cc(-c3ccccc3)nn2)c2ccccc2C12CCNCC2,-3.237%
13,COc1ccccc1C1Cn2c(C)cnc2CN1Cc1c[nH]nc1C (stereo not given),184.6%
14,CCN(CC)c1ccc(CNC(=O)c2cnccn2)cn1,2.528%
15,CC1COCCN1C(=O)c1ccc(=O)n(CCOc2ccccc2)n1 (stereo not given),-6.742%
16,CC(C)(C)NC(=O)C1CSCN1S(=O)(=O)c1ccc(F)cc1 (stereo not given),5.212%
17,Cc1cccc(CNc2cc(C3CCCNC3)ccn2)n1.Cl (stereo not given),115.3%
18,COc1ccnc(CNc2nc(C)nc(C)c2C)c1,-1.425%
19,CSc1ccc(NC(=O)COCc2ccccc2)nc1,-20.64%
20,CC(C)c1nccn1CCCNC(=O)c1ccc(-c2cn[nH]c2)nc1,-8.447%
21,CN(C)CC(=O)N1Cc2cc(-c3cc[nH]n3)ccc2C1c1cnco1 (stereo not given),-12.12%
22,Cc1cccc(CN2CCC3(CC2)CN(c2cccnc2)C(=O)CO3)n1.O=C(O)C(F)(F)F.O=C(O)C(F)(F)F,90.31%
23,Cc1nc(C2CCCN2CC(=O)NCCOc2ccccc2)no1 (stereo not given),3.183%
24,COc1cc(CN2CCCC2)ccc1Oc1ccc2c(c1)CC(CN)O2 (stereo not given),-3.423%
25,CNC(=O)CNC(=O)CC1C(=O)NCCN1Cc1ccccc1C (stereo not given),-0.8934%
